From PubChem BioAssay (EPA / NIEHS)
Inconclusive results are not listed. The source made the active and inactive calls. Rule for the calls: active = hit-call score of the fitted dose curve at least 0.9, where 1 is the maximum; inconclusive = response in the unintended direction; inactive = score below 0.9.

Experiment: Tanguay_ZF_120hpf_MORT_legacy: (Legacy) Oregon State University Tanguay Lab 120 Hour Post-fertilization zebrafish Assay for Mortality (AID 2283633);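 for AC50: fitted as increase in binary mortality versus DMSO negative control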
Summary of the method: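 Static waterborne exposure from 6 to 120 hpf at 28C of single dechorionated wild-type (5D) embryos per well, 0.64% DMSO final. Death recorded present/absent by brightfield at 24 and 120 hpf.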

SMILES | outcome | AC50
COc1ccc(C(=O)Nc2nc3ccccc3c(NCc3ccccc3)c2C#N)cc1 | inactive | 
CC1=C(C)S(=O)(=O)CCS1(=O)=O | inactive | 
Cc1cn([C@H]2C=C[C@@H](CO)O2)c(=O)[nH]c1=O | inactive | 
O=C(N[C@@H](c1ccccc1)[C@@H]1CCCCN1)c1cccc(C(F)(F)F)c1Cl |  | 26.6 µM (active)
CCCCC(CC)COP(=O)(OCC(CC)CCCC)OCC(CC)CCCC (stereo not given) | inactive | 
COC(=O)CCCC(=O)OC | inactive | 
CCCCCCCCCCCCCCCCO | inactive | 
CC(N)=O | inactive | 
CCCCCCC(CCCCCCCCCCC(=O)OCC(COC(C)=O)OC(C)=O)OC(C)=O (stereo not given) | inactive | 
C=CCCCCCCCCCCCC | inactive | 
CC(=O)S[C@H](C(=O)N[C@H]1Cc2ccccc2[C@H]2CCC[C@@H](C(=O)O)N2C1=O)C(C)C | inactive | 
CCCCCCC(C=O)=Cc1ccccc1 | inactive | 
CCCCc1nc2cccnc2n1Cc1ccc(-c2ccccc2-c2nnn[nH]2)cc1 | inactive | 
CC(C)c1cccc(C(C)C)c1NC(=O)NS(=O)(=O)c1cc(C(C)(C)O)co1 | inactive | 
CC(C)(C)c1ccccc1 |  | 13.1 µM (active)
O=C(NS(=O)(=O)/C=C/c1cccs1)c1ccc(F)cc1Br | inactive | 
CC1(C)C(=O)NC(=O)N1CO | inactive | 
CC(=O)O[C@]1(C(C)=O)CC[C@H]2[C@@H]3C=C(Cl)C4=CC(=O)[C@@H]5C[C@@H]5[C@]4(C)[C@H]3CC[C@@]21C | inactive | 
CC(=O)[C@@]1(O)CC[C@H]2[C@@H]3CCC4=CC(=O)CC[C@]4(C)[C@H]3CC[C@@]21C | inactive | 
CS(=O)(=O)c1ccc([C@@H](C[C@H]2CCC(=O)C2)C(=O)Nc2cnccn2)cc1Cl | inactive | 
CO[C@@H]1COCC[C@@H]1N[C@@H]1CC[C@@](C(=O)N2CCc3ncc(C(F)(F)F)cc3C2)(C(C)C)C1 | inactive | 
OCC(CO)n1cnc(-c2ccc(F)cc2)c1-c1ccnc(Oc2ccccc2)n1 | inactive | 
CN(C)CCCN(C)CCCN(C)C | inactive | 
CN(C)C(=O)NC1(c2ccccc2)CCN(CC[C@@]2(c3ccc(F)c(F)c3)CN(C(=O)c3ccccc3)CCO2)CC1 | inactive | 
NC(=Nc1ccccc1)Nc1ccccc1 | inactive | 
COc1ccc(OC(F)(F)F)cc1CN[C@H]1CCCN[C@H]1c1ccccc1 |  | 25 µM (active)
O=[Si]=O | inactive | 
Cc1cc(SC2=C(O)C[C@@](CCc3ccc(N)cc3)(C(C)C)OC2=O)c(C(C)(C)C)cc1CO | inactive | 
CCCCCCCCCC[N+](C)(C)[O-] | inactive | 
O=C(O)c1cccnc1 | inactive | 

Experiment: Tanguay_ZF_120hpf_YSE_legacy: (Legacy) Oregon State University Tanguay Lab 120 Hour Post-fertilization zebrafish Assay for Yolk Sac Edema (AID 2283634)
Summary of the method: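 Presence or absence of yolk sac edema was recorded at 120 hpf in surviving larvae. These were wild-type Tropical 5D embryos, chorion removed at 4 hpf, held in static exposure at 28C from 6 hpf with 0.64% DMSO vehicle.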

SMILES | outcome
COc1ccc(C(=O)Nc2nc3ccccc3c(NCc3ccccc3)c2C#N)cc1 | inactive
CC1=C(C)S(=O)(=O)CCS1(=O)=O | inactive
Cc1cn([C@H]2C=C[C@@H](CO)O2)c(=O)[nH]c1=O | inactive
O=C(N[C@@H](c1ccccc1)[C@@H]1CCCCN1)c1cccc(C(F)(F)F)c1Cl | inactive
CCCCC(CC)COP(=O)(OCC(CC)CCCC)OCC(CC)CCCC (stereo not given) | inactive
COC(=O)CCCC(=O)OC | inactive
CCCCCCCCCCCCCCCCO | inactive
CC(N)=O | inactive
CCCCCCC(CCCCCCCCCCC(=O)OCC(COC(C)=O)OC(C)=O)OC(C)=O (stereo not given) | inactive
C=CCCCCCCCCCCCC | inactive
CC(=O)S[C@H](C(=O)N[C@H]1Cc2ccccc2[C@H]2CCC[C@@H](C(=O)O)N2C1=O)C(C)C | inactive
CCCCCCC(C=O)=Cc1ccccc1 | inactive
CCCCc1nc2cccnc2n1Cc1ccc(-c2ccccc2-c2nnn[nH]2)cc1 | inactive
CC(C)c1cccc(C(C)C)c1NC(=O)NS(=O)(=O)c1cc(C(C)(C)O)co1 | inactive
CC(C)(C)c1ccccc1 | inactive
O=C(NS(=O)(=O)/C=C/c1cccs1)c1ccc(F)cc1Br | inactive
CC1(C)C(=O)NC(=O)N1CO | inactive
CC(=O)O[C@]1(C(C)=O)CC[C@H]2[C@@H]3C=C(Cl)C4=CC(=O)[C@@H]5C[C@@H]5[C@]4(C)[C@H]3CC[C@@]21C | inactive
CC(=O)[C@@]1(O)CC[C@H]2[C@@H]3CCC4=CC(=O)CC[C@]4(C)[C@H]3CC[C@@]21C | inactive
CS(=O)(=O)c1ccc([C@@H](C[C@H]2CCC(=O)C2)C(=O)Nc2cnccn2)cc1Cl | inactive
CO[C@@H]1COCC[C@@H]1N[C@@H]1CC[C@@](C(=O)N2CCc3ncc(C(F)(F)F)cc3C2)(C(C)C)C1 | inactive
OCC(CO)n1cnc(-c2ccc(F)cc2)c1-c1ccnc(Oc2ccccc2)n1 | inactive
CN(C)CCCN(C)CCCN(C)C | inactive
CN(C)C(=O)NC1(c2ccccc2)CCN(CC[C@@]2(c3ccc(F)c(F)c3)CN(C(=O)c3ccccc3)CCO2)CC1 | inactive
NC(=Nc1ccccc1)Nc1ccccc1 | inactive
COc1ccc(OC(F)(F)F)cc1CN[C@H]1CCCN[C@H]1c1ccccc1 | inactive
O=[Si]=O | inactive
Cc1cc(SC2=C(O)C[C@@](CCc3ccc(N)cc3)(C(C)C)OC2=O)c(C(C)(C)C)cc1CO | inactive
CCCCCCCCCC[N+](C)(C)[O-] | inactive
O=C(O)c1cccnc1 | inactive
